# Source: PubChem BioAssay
# Shiga toxin inh = blocks Shiga toxin action in Vero cells. 9.2% of 290,000 active. inhibition, % at 38.7 µM. AID 2315. Vero cells, Shiga toxin protein synthesis inhibition reporter; in the data active means inhibition mostly above about 28%, no sharp cut-off; inactive means mostly below about 43%; further: 0% is about no effect
# Pf growth 96h = P. falciparum growth inhibition at 96 hours; P. falciparum luciferase reporter growth, 96 h; Potency, µM (doses to about 28.7 µM), for inactives: at the highest dose activity change, negative = inhibition, hits mostly inhibitors; 6.9% of 320,000 active; AID 504834; further: potency means the concentration at half of the fitted maximal effect; on the % scale 0 is the no-effect control and ±100 the full control effect
#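 Erythrocytes infected with luciferase-expressing P. falciparum were dispensed at 2% hematocrit and 0.05% parasitemia (final), then incubated with compounds 96 hours at 37 C in 5% CO2. Luminescence after detection reagent addition reported growth.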
# CHX counter = counter-screen for Shiga toxin inhibitors: cycloheximide protein synthesis inhibition; cell reporter, cycloheximide protein synthesis inhibition counterscreen; 12% of 300,000 active; max response, %; AID 2314; in the data active means max response mostly above about 13%, no sharp cut-off; inactive means mostly below about 14%; further: read at 38.3 µM for the half of the compounds with a filed dose; 0% is about no effect
# Pf growth 48h = P. falciparum growth inhibition at 48 hours (one generation). Potency, µM (series often up to 28.7 µM), for inactives: at the top dose activity change, negative = inhibition, most hits filed as inhibitors. P. falciparum luciferase growth in erythrocytes, 48 h. 5.9% of 310,000 active; further: potency means the concentration at half of the fitted maximal effect; on the % scale 0 is the no-effect control and ±100 the full control effect
#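 A one-generation exposure of luciferase-tagged malaria parasites in RPMI 1640/Albumax erythrocyte culture, 37 C and 5% CO2. Inhibition is inferred from decreased luminescence after adding detection reagent.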
# * = called active by the depositor; ? = inconclusive; . = not tested or not shown; [ ] = dose if it differs, or a comment. Hits are enriched below; roughly 21% of the tested compounds scored in any of these assays. Unless noted, the call rests on the fitted dose curve; in most records, active means well fitted inhibition curve with a large enough effect; inconclusive means small, poorly fitted or top-dose-only effect, or another doubt; inactive means no such curve, though single readings can be large or run the other way.
SMILES,Shiga toxin inh,Pf growth 96h,CHX counter,Pf growth 48h
O=C(CN1C(=O)/C(=C/c2ccccc2F)Oc2ccccc21)N1CCN(c2ccccn2)CC1,-13,6%,-1,18%
O=C(c1ccc(-c2ccccc2)cc1)N1CCN(c2nc3ccccc3o2)CC1,13,?,15*,20%
COc1cc(OC)c2c(-c3ccccc3)cc(=O)oc2c1C(CCN1CCCC(C)C1)c1ccc(N(C)C)cc1 (stereo unspecified),3,?,-4,?
Cc1ccccc1OCC(=O)NCC(=O)N/N=C/c1cccc([N+](=O)[O-])c1,-8,42%,-2,13%
CCC(C)(C)n1nnnc1C(c1cccnc1)N1CCN(c2cccc(C(F)(F)F)c2)CC1 (stereo unspecified),-16,0%,-3,9.3µM*
O=C(NCc1cc(C(F)(F)F)cc(C(F)(F)F)c1)C1CC(c2c(Cl)cccc2Cl)=NO1 (stereo unspecified),-4,?,-4,-2%
COc1cccc(C(=O)NCCCNC(=O)c2ccccn2)c1,-2,4.7µM*,6,9%
COc1ccc2oc(C(=O)Nc3ccc(S(=O)(=O)N(C)C4CCN(C)CC4)cc3)c(C)c2c1,-25,?,-8,5.9µM*
COC(=O)NNC(=O)c1ccc(C(C)(C)C)cc1,23*,52%,30*,49%
C#CCOCCOCCOCCNc1nc(N2CCN(C(=O)CCCCCCCCCCNC(=O)[C@H]([C@@H](C)CC)n3cc(CCCCN=C(N)N)nn3)CC2)nc(N2CCN(C(=O)CCCCCCCCCCNC(=O)[C@H](CCCCN)n3cc(C)nn3)CC2)n1,.,4.7µM*,.,3.7µM*
Cc1ccc([N+](=O)[O-])cc1NC(=O)CCSc1ccc(Cl)cc1,-6,9.3µM*,-3,18%
COc1ccc(CNC(=O)C(=O)c2cn(CC(=O)N3CCOCC3)c3ccccc23)cc1,25,-2%,15,34%
CSc1ccccc1NC(=O)CSc1nnc(Cc2ccccc2)o1,-3,1%,-2,16%
CC(C)(C)C(=O)Nc1ccc(-c2csnn2)cc1,44*,128%,50*,79%
O=C(N/N=C/C=C\c1ccccc1)c1cnccn1,38,86%,10,8%
Cc1c(C(=O)OC(C)C)[nH]c2c1C(=O)CC(C)(C)C2,-2,.,11*,2%
Cc1nc(-c2ccc(Cl)cc2)oc1COC(C)(C)C(=O)O,.,?,.,3%
Cc1nc(SCC(=O)NCC2CCCO2)c2c3c(sc2n1)CCCC3 (stereo unspecified),1,8%,-4,-10%
Cc1cc(C(=O)N[C@H](c2ccccc2)[C@@]2(C)C[C@@H]2[C@@H](C)C(=O)Nc2ccc3ccccc3c2)n(C)n1,-16,3.7µM*,-3,2.6µM*
CSc1nnc(SCC(=O)N(C)c2c(N)n(Cc3ccccc3)c(=O)[nH]c2=O)s1,.,-3%,.,-17%
CCc1cccc(C)c1NC(=S)NCC1CCN(c2ccc(OC)cc2)C1 (stereo unspecified),9,-4%,-6,3.3µM*
COCCCN(Cc1ccco1)C(=O)c1cc2c(s1)-c1ccc(Cl)cc1S(=O)(=O)C2,-7,?,16,3%
O=C(CCl)N(c1ccccc1)C1CCS(=O)(=O)C1 (stereo unspecified),-16,?,-2,12µM*
CCc1ccc(C2C(C(C)=O)=C(C(=O)OC)Nc3nnnn32)cc1 (stereo unspecified),-3,5.2µM*,1,-17%
Cc1cc(C)nc(N/N=C/c2ccccc2OCc2ccc(Br)cc2)n1,79*,?,29*,?
SMILES,Shiga toxin inh,Pf growth 96h,CHX counter,Pf growth 48h
Cn1c(SCc2cccc([N+](=O)[O-])c2)nc2ccccc2c1=O,.,10µM*,.,5.2µM*
CCN(CC)C(=O)c1cccc(-c2ccc(OC)cc2)c1,49*,.,25*,?
C(=N\Nc1nc(Nc2ccccc2)nc(N2CCCCC2)n1)/c1ccco1,32*,?,28*,?
CCOc1ccc2nc(/N=C/c3c(C)[nH]n(-c4ccc(C)cc4)c3=O)sc2c1,33,-9%,33*,61%
Cc1sc(NC(=O)c2ccco2)c(C(=O)c2ccc(Cl)cc2)c1C,15,21%,2,-14%
Cc1ccc(-n2cc(CNC(C)Cn3cncn3)c(-c3ccc(F)cc3)n2)cc1 (stereo unspecified),39,11%,10,7.4µM*
COC(=O)C1=C(N)OC2=C(C(=O)CC(C)(C)C2)C1c1cc2c(cc1Cl)OCO2 (stereo unspecified),5,-14%,-1,0%
O=C(CCc1nnc2ccc(NCc3ccco3)nn12)Nc1ccc(F)cc1F,6,?,-8,-4%
O=C(O)CC/C(=N/NC(=O)c1cccs1)c1ccccc1,24*,21%,77*,46%
N#CCC(CNc1ncc(C(F)(F)F)cc1Cl)OC(=O)c1cccc(C(F)(F)F)c1 (stereo unspecified),18,5.9µM*,3,?
CC(C)(C)C#CC(CCc1ccccc1)OS(N)(=O)=O (stereo unspecified),21,?,12*,?
C/C(=N\Nc1ccc([N+](=O)[O-])cc1)c1ccc(O)cc1,45*,115%,37*,43%
CC(=O)c1ccc(S(=O)(=O)NCCC(=O)OCC(=O)N2CCCC2=O)cc1,.,20%,.,39%
Cc1ccc(NC(=O)Cn2c(=O)n(Cc3ccco3)c(=O)c3ccccc32)c(C)c1,13,.,1,.
CCOC(=O)c1[nH]ncc1CN1CCC(Cc2cccc(OC)c2)(C(=O)OCC)CC1,-4,14%,-2,5%
Cc1ccc(Cn2nc(C)c(C(=O)NCC(c3cccs3)N3CCOCC3)c2Cl)cc1 (stereo unspecified),.,?,.,12µM*
CC(C)(C)NC(=O)C1CCN(S(=O)(=O)c2ccc(Br)cc2)CC1,-4,-10%,-2,9.3µM*
CC1CCC2(CC1)NC(=O)N(CC(=O)c1ccc(Cl)s1)C2=O (stereo unspecified),26,0%,-2,-6%
O=C(Nc1ccc2c(c1)OCO2)C1CCCN1C(=O)OCc1ccccc1 (stereo unspecified),14,21%,-3,-12%
COc1ccc(COc2ncnc3ccc(Br)cc23)cc1F,24,-4%,19*,-13%
O=C(c1ccccc1)c1cc([N+](=O)[O-])ccc1N1CCOCC1,-8,?,-5,-15%
COC(=O)N/N=C/c1ccc([N+](=O)[O-])o1,-4,12µM*,-2,13µM*
O=C(CCCOc1ccc(Cl)cc1Cl)Nc1cccnc1,32,21%,-2,.
COc1ccc2c(c1)CCc1cn[nH]c1-2,23,22%,13*,-6%[0.00184 µM]
COc1ccccc1C(=O)NC(CCSC)C(=O)NCCCn1nc(C)cc1C (stereo unspecified),.,6%,.,-7%
SMILES,Shiga toxin inh,Pf growth 96h,CHX counter,Pf growth 48h
Cc1nn(-c2ccccn2)c2c1C(c1c(F)cccc1Cl)C1=C(N2)c2ccccc2C1=O (stereo unspecified),-5,9.3µM*,-1,10µM*
Cc1ccc(C2=Nn3c(COc4ccc(Cl)cc4)nnc3SC2CC(=O)O)cc1 (stereo unspecified),-4,37%,-9,33%
N#Cc1cnc(SCC(=O)NNC(=O)COc2cccc3ccccc23)nc1N,-15,?,-2,-7%
CCN(CC)CCCN1CC(O)=C(c2nc3ccccc3s2)C1=N,-11,.,-4,?
O=C(CSc1nnnn1C1CC1)N1CCN(c2ccccc2F)CC1,.,-2%,.,40%
Cc1cc(=O)[nH]c(Nc2ccc(Cl)cc2)n1,-2,-7%,3,-1%
Cc1occc1C(=O)N/N=C/C=C\c1ccccc1[N+](=O)[O-],70*,-16%,30*,-1%
O=C(c1ccccc1)c1ccc(NCCCn2ccnc2)c([N+](=O)[O-])c1,0,12µM*,8,?
CC(C)(C)C1C/C(=C/c2ccccn2)C(=O)/C(=C/c2ccccn2)C1 (stereo unspecified),-23,-21%,-11,2.1µM*
O=S(=O)(Nc1ccc(F)cc1)N1CCOCC1,4,32%,34*,8%
